SARS PLpro yeast = qHTS of Yeast-based Assay for SARS-CoV PLP | S. cerevisiae expressing SARS-CoV PLpro, growth rescue | Potency, µM (doses to about 32.9 µM), inactives show at the highest dose activity, positive = growth rescue, usual class: activators | actives 0.19% (n = 330,000); calls by dose curve; note: potency is the fitted concentration of half-maximal effect; 0% is about no effect; nearly all actives have a fitted effect of over 55% in size
Cycloheximide cs = Cycloheximide Counterscreen for Small Molecule Inhibitors of Shiga Toxin; actives 12% (n = 300,000); AID 2314, 2010; cell reporter, cycloheximide protein synthesis inhibition counterscreen; max response, %; in the data active = max response mostly above about 13%, no sharp cut-off; inactive = mostly below about 14%; note: read at 38.3 µM for the half of the compounds with a filed dose; 0% is about no effect
AmpC inh no detg = qHTS Inhibitors of AmpC Beta-Lactamase (assay without detergent). actives 0.52% (n = 330,000). Potency, µM (top dose mostly 57.1 µM), inactives show top-dose activity change, negative = inhibition, actives largely listed as inhibitors. AmpC nitrocefin hydrolysis, absorbance 480 nm, 0.0001% Triton. P00811;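 note: potency is the fitted concentration of half-maximal effect; plate controls were no compound for no effect and no enzyme for full effect; nearly all actives have a fitted effect of over 20% in size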
Target sequence (P00811 whole entry, looked up): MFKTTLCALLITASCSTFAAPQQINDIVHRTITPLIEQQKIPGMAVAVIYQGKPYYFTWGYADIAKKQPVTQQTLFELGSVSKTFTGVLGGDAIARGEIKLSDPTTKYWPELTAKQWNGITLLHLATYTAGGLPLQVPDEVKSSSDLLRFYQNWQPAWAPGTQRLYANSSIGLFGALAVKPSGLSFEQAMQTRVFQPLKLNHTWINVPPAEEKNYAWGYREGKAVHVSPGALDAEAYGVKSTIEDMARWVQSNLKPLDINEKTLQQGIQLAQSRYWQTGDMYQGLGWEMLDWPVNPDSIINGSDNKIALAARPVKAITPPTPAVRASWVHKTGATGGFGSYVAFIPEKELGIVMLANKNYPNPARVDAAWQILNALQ
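20 mM phosphate pH 7.0 + 0.01% (detergent screen) or 0.0001% Triton X-100; 5.3 nM AmpC reagent; cpd preinc 15 min RT; nitrocefin (800 uM stock) to start; A480 q20 s × 4 min; Activity was normalised to no-enzyme and no-compound control wells.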
AMA1 RON2 block = qHTS for Inhibitors of AMA1-RON; Towards Development of Antimalarial Drug Lead: Primary Screen. Potency, µM (titrated, usually from 58.2 µM), for inactives: at the top dose activity change, negative = inhibition, hits mostly inhibitors. actives 0.2% (n = 360,000). Plasmodium falciparum AMA1 (3D7) - RON2 peptide interaction. AlphaScreen AMA1-biotinylated RON2 peptide binding;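 note: potency is the fitted concentration of half-maximal effect; 0% = vehicle wells and -100% = peptide control; nearly all actives have a fitted effect of over 45% in size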
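AMA1 (3D7) with his tag at 25 nM final met compounds first, then biotinylated RON2 peptide at 25 nM; detection used donor plus acceptor beads, 10 µg/mL apiece, read by AlphaScreen after 30 min at room temperature.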
AmpC inh detg = qHTS Inhibitors of AmpC Beta-Lactamase (assay with detergent); AmpC hydrolysis of nitrocefin, absorbance 480 nm, 0.01% Triton; Potency, µM (doses to about 114 µM), without a hit: at the highest dose activity change, negative = inhibition, actives largely listed as inhibitors; actives 0.041% (n = 370,000);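 note: potency is the fitted concentration of half-maximal effect; 0% = no-compound wells and -100% = no-enzyme wells; nearly all actives have a fitted effect of over 25% in size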
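AmpC (5.3 nM in the dispensed reagent) in 20 mM phosphate pH 7.0 with 0.01% (detergent screen) or 0.0001% Triton X-100 was preincubated with compounds for 15 min at room temperature. Nitrocefin was then added from an 800 uM solution, and hydrolysis was followed at 480 nm.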
Shiga inhibitor = A qHTS for Small Molecule Inhibitors of Shiga Toxin; Vero cells, Shiga toxin protein synthesis inhibition reporter; inhibition, % at 38.7 µM; actives 9.2% (n = 290,000); AID 2315, 2010; in the data active = inhibition mostly above about 28%, no sharp cut-off; inactive = mostly below about 43%; note: 0% is about no effect
The depositor's hits bear a star; ? = inconclusive; / = no result shown; ! = not active in a repeat; [ ] = remark or other dose. Many of the other results were omitted from the sample, so hits are more common in it than they were. Unless noted, calls come from the whole dose curve; as a rule, active = well fitted curve in the direction sought with a large enough effect; inconclusive = small, poorly fitted or top-dose-only effect, or another doubt; inactive = no such curve, though single readings can be large; an effect the other way counts as inactive or inconclusive.

SMILES	SARS PLpro yeast	Cycloheximide cs	AmpC inh no detg	AMA1 RON2 block	AmpC inh detg	Shiga inhibitor
CCOc1cc(/C=C2\SC(=S)N(Nc3ccccc3)C2=O)ccc1O	-1%	55*	-44%	?	5%	62*
C/C=C/c1cc(CN2CCN(c3ccc(OC)cc3)CC2)c(O)c(OC)c1	0%	2	82%	22µM*	2%	2
COCCCNC(=O)c1ccc2c3c(onc13)-c1ccccc1C2=O	-8%	35*	71%	?	5%	69*
COc1ccc(C2C(C(=O)c3ccco3)=C(O)C(=O)N2c2nnc(C)s2)cc1OC (stereo not drawn)	3%	-1	-15%	24%	-4%	6
O=C(Nc1cc(-c2ccccc2)[nH]n1)c1ccc(Cl)cc1	0%	51*	7.1µM*!	23%	0%	88*
CCC(Cc1ccccc1)NC(=O)CN(C)S(=O)(=O)c1ccc2c(c1)c(=O)n(C)c(=O)n2C (stereo not drawn)	-5%	-6	78%	-1%	-17%	-6
C=CCN(CC=C)CCOc1ccc(C)cc1[N+](=O)[O-]	0%	26*	-17%	?	-7%	71*
Cc1ccc2nc(-c3ccc(Cl)c(NC(=O)c4cccnc4)c3)oc2c1	/	/	/	/	2%	/
Cc1ccc(/C=C2/CNC/C(=C\c3ccc(C)cc3)C2=O)cc1	/	67*	/	/	/	86*
COc1ccc(Cl)cc1NC(=O)CN1C(=O)CCS(=O)(=O)c2ccccc21	19%	0	-5%	0%	?	7
O=C(Cc1ccc(Cl)cc1)NNC(=S)NC(=O)c1cccs1	0%	9	-34%	66%	-2%	34*
CC(C)CC(COCc1cccc(Cl)c1)N1CCN(C(=O)c2cccc(C(F)(F)F)c2)CCC1=O (stereo not drawn)	0%	3	355%	0%	2%	18
COc1cc(/C=C2\SC(=S)N(Nc3ncc(C(F)(F)F)cc3Cl)C2=O)ccc1O	-33%	14*	-37%	-9%	?	29
Cc1cccn2c(=O)c3cc(C(=O)NCCN4CCOCC4)n(C)c3nc12	-2%	37*	-12%	5%	-3%	59*
COc1ccc(CNC(=O)c2ccc(N3CCC4(CC3)CC(c3ccc(Cl)cc3)=NO4)c(NC(=O)Cc3ccc(F)cc3)c2)cc1	-5%	/	-38%	-2%	/	/
O=C(O)[C@H]1Cc2ccccc2CN1S(=O)(=O)c1ccc(F)cc1	0%	-4	3%	2%	-5%	-2
CC(=O)c1cnn(-c2cc(Oc3cccc(C)c3)ncn2)c1C	/	14	/	21%	1%	14
Cc1cccc(NC(=O)C(=O)C2C(=O)Nc3ccccc32)c1 (stereo not drawn)	0%	9	0%	-15%	6%	50
CC(=O)c1sc(NC(=O)CCc2ccccc2)nc1C	/	/	/	-3%	/	/
O=C(CSc1ccccn1)N/N=C/c1c[nH]c2ccccc12	6%	14*	-48%	2%	-5%	-1
CCn1c(C)nc2cc(C(=O)N/N=C/c3ccc(O)c(O)c3O)ccc21	-2%	11	-1%	14µM*	2%	10
CCN(CC)C(=O)CNC(=O)c1nn(-c2ccc(OC)c(Cl)c2)c(=O)c2ccccc12	-1%	-1	3%	28%	2%	3
O=C(CNC(=O)c1ccco1)OCC(=O)c1ccc([N+](=O)[O-])cc1	0%	0	-22%	1%	-9%	-3
O=C(NN=C1CCCC1)c1cc(O)cc(O)c1	1%	5	-51%	-26%	-6%	-30
O=C1CCC(/C=C/c2ccccc2)=NN1	-3%	17*	-15%	3%	1%	17
SMILES	SARS PLpro yeast	Cycloheximide cs	AmpC inh no detg	AMA1 RON2 block	AmpC inh detg	Shiga inhibitor
O=c1[nH]c2c(s1)C(c1ccc(O)cc1)C1C3CCC(C3)C1S2 (stereo not drawn)	0%	-1	45µM*	7%	-14%	-3
Cc1ccc(-c2nnc(NC3CCCC3)s2)cc1	-2%	54*	-32%	-4%	?	53*
COc1ccc(C2C(C(=O)O)c3ccccc3C(=O)N2C)cc1Br (stereo not drawn)	-6%	0	-20%	3%	3%	7
Cc1c(C(=O)O)cccc1-c1ccc(/C=N/Nc2ccc(Br)cc2)o1	-87%	106*	?	1%[11.6 µM]	?	140*
Cc1ccc(NC(=O)Nc2cnccn2)cc1Cl	-4%	23*	-31%	3%	-4%	70*
O=C(/C=C/c1ccco1)N1CCN(S(=O)(=O)c2ccccc2)CC1	-1%	/	-16%	-10%	/	/
Cc1ccc(NC(=O)O/N=C/c2ccc(N(C)C)cc2)cc1	1%	21*	-30%	-19%	-11%	22
CSc1ccc(Cn2c(C)c(C(=O)NCc3ccccc3C(F)(F)F)sc2=O)cc1	/	/	/	-9%	/	/
Cc1ccc(C2C(C(=O)c3cccs3)=C(O)C(=O)N2c2ccc(S(N)(=O)=O)cc2)cc1 (stereo not drawn)	6%	25*	-19%	5%	-9%	40
COc1ccc(-n2c(=O)[nH]cc(C(=O)Nc3ccc(NC(C)=O)cc3)c2=O)cc1	-8%	-3	1%	3%	-6%	11
Cc1cccc(NC(=O)c2cc(S(=O)(=O)NCc3ccco3)ccc2F)c1C	9%	47*	-22%	2%	?	63*
CC(NC(=O)C1CCN(S(=O)(=O)N2CCCCCC2)CC1)c1ccccc1 (stereo not drawn)	3%	17*	29%	-5%	-3%	-7
CC(=O)Nc1ccc(C2NC(=O)c3ccccc3O2)cc1 (stereo not drawn)	-1%	-8	-11%	0%	?	-10
COC(=O)N1C(=O)[C@](c2ccsc2)(C(C)C)N1C(=O)OC	-6%	20*	-11%	-4%	-4%	14
CCCSc1ncc(Cl)c(C(=O)Nc2sc3c(c2C(N)=O)CCCC3)n1	/	/	/	/	1%	/
COc1ccc(-c2nnc(SCC(=O)c3[nH]c(C)c(C(C)=O)c3C)o2)cc1	-3%	8	-28%	7%	3%	-5
Cc1ccc(NCC(=O)N=Nc2c(O)[nH]c3ccc([N+](=O)[O-])cc23)cc1	-1%	43*	-31%	66%	-7%	73
Cc1ccc(N=C2N=C(N)c3ccccc32)c(C)c1	-4%	8	-36%	-1%	-2%	19
O=C(COc1ccccc1Cl)Nc1ccccc1C(=O)N1CCCCC1	-5%	43*	7%	-4%	1%	85*
CCNC(=S)N/N=C/c1cccc(C)c1	-27%	37*	-21%	13%	-15%	56*
CN(C)c1ccc(C(=O)NC2(N3CCC3=O)CCCC2)cc1	0%	22*	10%	1%	0%	27

Screening data: PubChem BioAssay, National Center for Advancing Translational Sciences (NCATS)
